Compound activity as filed in PubChem BioAssay.
In the library only some 10% were active in any assay of this set; here they are far more common.
HEK cytotox: HEK 293 cell cytotoxicity; HEK 293 viability, ATP luminescence (CellTiter-Glo), 48-72 h; Potency, µM (series often up to 115 µM), actives largely listed as inhibitors; hit rate 6.6% among 94,000; AID 1345083; also: nearly all actives have a fitted effect of over 60% in size
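HEK 293 seeded at 250 cells/well receive compound via pintool. After 48 or 72 hr at 37 degree Celsius, 5% CO2 and 95% humidity, CellTiter-Glo is dispensed and luminescence read following 10 min at room temperature.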
NPR1 antag: antagonists of human natriuretic peptide receptor Npr1; AID 1347048; HEK293 hNpr1 GloSensor cGMP, ANP-stimulated luminescence; hit rate 1.6% among 76,000; P16066; Potency, µM (titrated, usually from 46.3 µM), usual class: inhibitors; calls by dose curve; also: nearly all actives have a fitted effect of over 60% in size
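Compound pre-incubated 30 min at room temperature on GloSensor-loaded HEK293 cells stably carrying hNpr1 and the pGS-40F cGMP biosensor. Stimulation uses hNppA at 0.1 nM final; luminescence is taken at baseline and 20 min post-agonist.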
FLuc inh: blocks purified firefly luciferase enzyme activity. P08659. purified P. pyralis luciferase, luminescence, biochemical. Potency, µM (doses to about 115 µM), hits mostly inhibitors. hit rate 2.5% among 76,000. AID 1347043; also: nearly all actives have a fitted effect of over 65% in size
Target sequence (P08659 whole entry, looked up): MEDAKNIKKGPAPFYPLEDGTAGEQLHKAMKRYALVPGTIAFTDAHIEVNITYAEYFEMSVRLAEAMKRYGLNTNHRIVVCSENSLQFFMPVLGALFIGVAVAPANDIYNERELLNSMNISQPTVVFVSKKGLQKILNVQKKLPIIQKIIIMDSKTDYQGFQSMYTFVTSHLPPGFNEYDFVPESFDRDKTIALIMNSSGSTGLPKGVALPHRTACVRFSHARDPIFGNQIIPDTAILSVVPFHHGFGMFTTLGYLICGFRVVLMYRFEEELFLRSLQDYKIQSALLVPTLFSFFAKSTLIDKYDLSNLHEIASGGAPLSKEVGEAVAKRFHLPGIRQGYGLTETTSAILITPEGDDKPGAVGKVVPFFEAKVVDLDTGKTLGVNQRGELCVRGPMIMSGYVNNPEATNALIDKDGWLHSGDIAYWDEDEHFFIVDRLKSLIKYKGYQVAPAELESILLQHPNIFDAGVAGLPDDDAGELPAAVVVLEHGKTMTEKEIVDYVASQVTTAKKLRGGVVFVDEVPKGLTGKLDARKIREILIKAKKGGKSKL
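Cell-free enzyme assay, 10nM P. pyralis luciferase, luciferin and ATP each at 10uM. Inhibition profiled over a 6-point titration, read as luminescence.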
GPT2 inhibitor: inhibitors of human GPT2 alanine aminotransferase; Q8TD30; Recombinant GPT2, coupled pyruvate oxidase/HRP Amplex Red fluorescence; Potency, µM (highest dose often 57.7 µM), hits mostly inhibitors; hit rate 0.25% among 100,000; also: nearly all actives have a fitted effect of over 60% in size
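Fluorescence of coupled pyruvate oxidase/HRP/Amplex Red system (50uM Amplex, 30 min, dark) reports pyruvate formed by GPT2. Enzyme reaction: 10ng/uL GPT2, 2mM L-alanine, 250uM a-KG, 30 min room temperature, pH 7.5; 50uM AOA control.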
NIH3T3 tox: cytotoxic compounds in NIH 3T3 cells | NIH 3T3 viability, CellTiter-Glo ATP luminescence, 48-72 h | Potency, µM (doses to about 96.7 µM), actives largely listed as inhibitors | hit rate 4.3% among 94,000 | AID 1345082; also: nearly all actives have a fitted effect of over 55% in size
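Luminescent ATP readout (CellTiter-Glo, 10 min RT) after 48 or 72 hr compound exposure of NIH 3T3 cells seeded at 400 cells/well in 1536-well format; quantitative HTS.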
Large screens that a line does not name were inactive. Unless noted, calls follow the shape of the dose curve; as a rule, active = well fitted curve in the direction sought with a large enough effect; inconclusive = small, poorly fitted or top-dose-only effect, or another doubt; inactive = no such curve, though single readings can be large; an effect the other way counts as inactive or inconclusive.

CNC(=O)c1cn2cc(-c3cccc(C(F)(F)F)c3)sc2n1	HEK cytotox 28.2µM, NIH3T3 tox inconclusive (no result: NPR1 antag, FLuc inh)
O=C(NCCc1ccc(Cl)cc1)c1nc(-c2ccc(Cl)cc2)c2ccccn12	HEK cytotox inconclusive
CCCC(C)c1c(-c2ccccc2)ncn1CCNC(C)=O (centres undefined)	none
O=C1N[C@H](CC(=O)N2CCC(c3ccccc3)C2)C(=O)Nc2ccccc21 (some centres undefined)	none
Cn1nccc1C(=O)N1CCC2(CC1)OC(=O)N(Cc1ccccc1)C2(C)c1ccccc1 (centres undefined)	NIH3T3 tox inconclusive
Cc1cnc(C2CN(S(=O)(=O)c3ccccc3)C2)n1Cc1cccnc1	none (no result: NPR1 antag, FLuc inh)
O=C(NC1CCCCC1)C1(CCO)CC12CCOCC2 (centres undefined)	none (no result: NPR1 antag, FLuc inh)
COc1ccc(C(C)NC(=O)C2CCN(C(=O)c3ncn4c3COC(c3ccccc3)C4)CC2)cc1 (centres undefined)	FLuc inh 28µM
COc1cccc(C(=O)N2CCC(C(=O)N3CCC4(CC3)CC(=O)Nc3ccccc3O4)CC2)c1	HEK cytotox inconclusive (no result: NPR1 antag, FLuc inh)
C#CCNC(=O)c1cc(C(C)(C)C)nc2c1cnn2C	HEK cytotox inconclusive, NIH3T3 tox inconclusive (no result: NPR1 antag, FLuc inh)
O=C(NC1CCCN(c2cc(-c3ccc(F)cc3)[nH]n2)C1)c1ccc2nc[nH]c2c1 (centres undefined)	HEK cytotox inconclusive, FLuc inh 16µM, NIH3T3 tox inconclusive
Cc1nn(-c2ccccc2)c2c1C(C(C)C)N(C1CCN(C(=O)N3CCOCC3)C1)C2=O (centres undefined)	HEK cytotox 79.4µM, NIH3T3 tox inconclusive (no result: NPR1 antag, FLuc inh, GPT2 inhibitor)
O=C(Nc1cccc(Cl)c1)C1CCN(C(=O)c2ncn3c2COC(c2ccc(F)cc2)C3)CC1 (centres undefined)	HEK cytotox inconclusive, NPR1 antag inconclusive, FLuc inh inconclusive
Cc1ccccc1C(=O)N1CCC2(CC1)Cc1ccccc1NC2=O	HEK cytotox 35µM, NIH3T3 tox inconclusive
COCCNC(=O)C1(C)CCc2cnc(Nc3cccc(OC)c3)nc21 (centres undefined)	HEK cytotox inconclusive, NIH3T3 tox inconclusive
OCc1cccc(-c2ccc3ncc(Nc4cccc(F)c4)n3n2)c1	HEK cytotox 56µM, GPT2 inhibitor inconclusive, NIH3T3 tox 28µM
COc1ccc(S(=O)(=O)N2CCc3c(C(=O)NCc4ccccn4)cccc32)cc1	HEK cytotox 35µM, NPR1 antag inconclusive, NIH3T3 tox inconclusive
Cc1ccccc1Nc1cnc2ccc(-c3cccc(CO)c3)nn12	HEK cytotox 79µM, NIH3T3 tox inconclusive
Cc1nn(-c2ccccc2)c2c1C(C(C)C)N(C1CCCN(C(=O)N(C)C)C1)C2=O (centres undefined)	none (no result: NPR1 antag, FLuc inh, GPT2 inhibitor)
CCc1ccc(C(=O)N2CCC(Oc3nccnc3N(C)C)C2)cc1 (centres undefined)	HEK cytotox inconclusive, FLuc inh inconclusive, GPT2 inhibitor inconclusive
Cc1csc(NC(=O)C2(C)COCc3cnc(Nc4ccccc4)nc32)n1 (centres undefined)	HEK cytotox 79µM, NIH3T3 tox inconclusive
O=C1COc2ccc(-c3ccccc3F)nc2CN1Cc1ccccc1	HEK cytotox inconclusive, NIH3T3 tox inconclusive
CC(=O)O[C@@H]1[C@@H](O)[C@H](O[C@@H]2[C@@H](O)[C@@H](O)[C@H](O[C@H]3[C@H](O[C@H]4[C@H](O[C@H]5CC[C@@]6(C)C(CC[C@]7(C)C6CC=C6[C@@H]8CC(C)(C)CC[C@]8(C(=O)O)CC[C@]67C)[C@]5(C)CO)O[C@H](CO)[C@@H](O)[C@@H]4O)OC[C@@H](O)[C@@H]3O)O[C@H]2C)OC[C@H]1O (some centres undefined)	none (no result: HEK cytotox, NPR1 antag, FLuc inh, NIH3T3 tox)
Cc1cc(S(=O)(=O)N2CCC(c3noc(COc4ccc(F)cc4)n3)CC2)ccc1F	HEK cytotox 25µM, NPR1 antag inconclusive, NIH3T3 tox 35µM
COc1ccc(Nc2cnc3ccc(-c4ccc(F)cc4)nn23)cc1OC	HEK cytotox inconclusive, FLuc inh inconclusive, NIH3T3 tox inconclusive
CCc1cccc2c(C(CC(=O)N3CCCC3)c3cccc([N+](=O)[O-])c3)c[nH]c12 (centres undefined)	HEK cytotox inconclusive, NIH3T3 tox 28µM
CCCn1ncc(CN(C)CC2CCN(CCc3ccc(Cl)cc3)CC2)c1C	HEK cytotox 22µM, NIH3T3 tox 35µM
COc1cccc(Nc2ncc3c(n2)C(C)(C(=O)N2CC[S+](=O)([O-])CC2)CC3)c1 (centres undefined)	NIH3T3 tox 100µM
O=C(Cc1ccccc1)Nc1cc(-c2ccccn2)nn1-c1ccccc1	HEK cytotox inconclusive (no result: NPR1 antag, FLuc inh)
Cc1nnn2c(C(=O)N(C)C)cccc12	none
CCNC(=O)N1CCC(Cc2ccc(C(=O)Nc3cccc(F)c3)cc2)CC1	HEK cytotox 40µM, NPR1 antag 11µM, FLuc inh 25µM, NIH3T3 tox inconclusive
O=C(Nc1ccc2ncnc(N3CCCCC3)c2c1)c1ccc(F)c(F)c1	HEK cytotox 45µM, NIH3T3 tox inconclusive
O=C(C[C@@H]1CCNC[C@@H]1Cc1cc(CC2CCCCC2)on1)NCc1cccnc1	NIH3T3 tox inconclusive
O=C(Nc1ccc2c(N3CCCC3)ncnc2c1)c1cc(F)ccc1F	HEK cytotox inconclusive, NIH3T3 tox inconclusive
Cc1ccc(-c2cc(C(=O)NCc3cccnc3)c3c(c2)ncn3C)cn1	NIH3T3 tox 100µM
Cc1ccsc1-c1nc(C2CC(=O)N(C3CCCCC3)C2)no1 (centres undefined)	HEK cytotox 79µM
Cc1nn(-c2ccccc2)c(C)c1[C@@H]1C=C[C@@H](NCc2ccc(F)cc2)C1	HEK cytotox 63µM, FLuc inh inconclusive, NIH3T3 tox inconclusive
O=C(NCc1ccc(Cl)cc1)c1c[nH]c2cccnc12	HEK cytotox 35µM, NIH3T3 tox 16µM (no result: NPR1 antag, FLuc inh)
CC1(c2ccccc2)N(Cc2ccccc2)C(=O)OC12CCN(Cc1ccc(O)cc1)CC2 (centres undefined)	HEK cytotox inconclusive, NIH3T3 tox inconclusive
O=C(c1cccs1)N1CCCC(CN2CCCC2)CC1 (centres undefined)	none
O=C1Cc2c(-c3ccccc3)n[nH]c2CN1CC1CCOCC1	NIH3T3 tox 50.1µM
CCCNC(=O)N1CCC(Cc2ccc(CCNC(C)=O)cc2)CC1	HEK cytotox 45µM, NIH3T3 tox inconclusive (no result: NPR1 antag, FLuc inh)
COc1ccc(C2(C(=O)NCc3ccc(C(F)(F)F)cc3)CCOCC2)cc1	HEK cytotox inconclusive (no result: NPR1 antag, FLuc inh, GPT2 inhibitor)
O=C(Nc1cccc(F)c1)[C@@H]1C[C@@H](c2cccc(C(F)(F)F)c2)N(CC2CCOCC2)C1	HEK cytotox 22µM, NIH3T3 tox 20µM
O=C([C@@H]1C[C@H](Oc2ccccc2)CN1C(=O)CC1CCCC1)N1CCCC1	GPT2 inhibitor inconclusive, NIH3T3 tox 32µM
O=C(CCc1conc1-c1cccc(F)c1)NCc1ccc(F)cc1	HEK cytotox inconclusive, FLuc inh 44.7µM, NIH3T3 tox inconclusive
O=C1c2c(nc(COc3ccc4c(c3)OCO4)n2Cc2ccccc2)NCCN1Cc1cccc(Cl)c1	HEK cytotox 32µM, NPR1 antag inconclusive, NIH3T3 tox 22µM
Cc1cccc(CNC(=O)Cc2ccc(N(Cc3ccc(F)cc3)C(=O)c3ccco3)cc2)c1	HEK cytotox inconclusive, NIH3T3 tox 40µM
